{
  "source": "PubChem BioAssay (EPA / NIEHS)",
  "note": "Where “and” joins values, the source holds several entries; their conditions need not be identical. Equal values may be shown once. Inconclusive results are not listed. Where a structure was tested more than once in an assay, its records may differ in their call. Calls of active or inactive are those of the source. How the source made its calls: active means hit-call score of the fitted dose curve at least 0.9, where 1 is the maximum; inconclusive means response in the unintended direction; inactive means score below 0.9.",
  "data": [
    {"target": "human Peripheral-type Benzodiazepine Receptor (PBR), TSPO (gene 706) (UniProt P30536)", "sequence (P30536 whole entry, looked up)": "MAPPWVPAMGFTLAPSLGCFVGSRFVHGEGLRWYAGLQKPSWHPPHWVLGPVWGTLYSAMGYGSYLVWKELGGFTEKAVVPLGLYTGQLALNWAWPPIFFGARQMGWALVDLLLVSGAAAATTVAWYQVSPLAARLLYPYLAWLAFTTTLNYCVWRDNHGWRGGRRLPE", "test": "NVS_MP_hPBR: NovaScreen (NVS) Membrane Protein Assay for human Peripheral-type Benzodiazepine Receptor (PBR) (AID 2283331);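 further: hits reduce radioligand binding relative to DMSO baseline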", "method_in_brief": "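Cell-free binding to human colonic membrane preparations measured by filter-based scintillation counting after 1 h. Compounds first run at 25 uM in duplicate, then concentration series for actives; signal loss against DMSO baseline.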", "values": [
      {"compound": "CC[C@H](C)[C@H]1O[C@]2(C=C[C@@H]1C)C[C@@H]1C[C@@H](C/C=C(\\C)[C@@H](O[C@H]3C[C@H](OC)[C@@H](O[C@H]4C[C@H](OC)[C@@H](O)[C@H](C)O4)[C@H](C)O3)[C@@H](C)/C=C/C=C3\\CO[C@@H]4[C@H](O)C(C)=C[C@@H](C(=O)O1)[C@]34O)O2", "note": "(tested in a mixture with another compound)", "AC50": "0.363 µM (active)"},
      {"compound": "CC(C)N(C(=O)COc1nnc(C(F)(F)F)s1)c1ccc(F)cc1", "AC50": "0.27 µM (active)"},
      {"compound": "CCCN(CCOc1c(Cl)cc(Cl)cc1Cl)C(=O)n1ccnc1", "AC50": "2.59 µM (active)"},
      {"compound": "Oc1cc(Cl)ccc1Oc1ccc(Cl)cc1Cl", "outcome": "inactive"},
      {"compound": "COP(=S)(OC)Oc1ccc([N+](=O)[O-])cc1", "AC50": "19.5 µM (active)"},
      {"compound": "O=[N+]([O-])/N=C1\\NCCN1Cc1ccc(Cl)nc1", "outcome": "inactive"},
      {"compound": "Oc1ccc(Cl)cc1Cc1ccccc1", "AC50": "17.1 µM (active) [middle of 7 runs]"},
      {"compound": "COP(=O)(OC)OC=C(Cl)Cl", "outcome": "inactive"},
      {"compound": "N#Cc1c(Cl)c(Cl)c(Cl)c(C#N)c1Cl", "AC50": "9.01 µM (active)"},
      {"compound": "COP(=S)(OC)Oc1ccc(SC)c(C)c1", "AC50": "17.4 µM (active)"},
      {"compound": "CC(C)(C)C(O)C(Oc1ccc(Cl)cc1)n1cncn1", "note": "(stereo not drawn)", "outcome": "inactive"}
    ]},
    {"target": "rat Peripheral-type Benzodiazepine Receptor (PBR), Tspo (gene 24230) (UniProt P16257)", "sequence (P16257 whole entry, looked up)": "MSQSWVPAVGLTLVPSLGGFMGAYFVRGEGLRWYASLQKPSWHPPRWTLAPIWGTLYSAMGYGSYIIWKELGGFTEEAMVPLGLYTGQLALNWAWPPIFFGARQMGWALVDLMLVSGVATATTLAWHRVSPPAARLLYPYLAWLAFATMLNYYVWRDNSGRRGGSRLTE", "test": "NVS_MP_rPBR: NovaScreen (NVS) Membrane Protein Assay for rat Peripheral-type Benzodiazepine Receptor (PBR) (AID 2283335)", "method_in_brief": "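Single-concentration duplicate screening at 25 uM preceded concentration-series retesting of actives. Binding of a specific radioligand to rat kidney membrane PBR was read by filtration radiodetection after 1 h, with plate-wise positive and negative controls.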", "values": [
      {"compound": "CC[C@H](C)[C@H]1O[C@]2(C=C[C@@H]1C)C[C@@H]1C[C@@H](C/C=C(\\C)[C@@H](O[C@H]3C[C@H](OC)[C@@H](O[C@H]4C[C@H](OC)[C@@H](O)[C@H](C)O4)[C@H](C)O3)[C@@H](C)/C=C/C=C3\\CO[C@@H]4[C@H](O)C(C)=C[C@@H](C(=O)O1)[C@]34O)O2", "note": "(tested in a mixture with another compound)", "outcome": "inactive"},
      {"compound": "CC(C)N(C(=O)COc1nnc(C(F)(F)F)s1)c1ccc(F)cc1", "AC50": "24.8 nM (active)"},
      {"compound": "CCCN(CCOc1c(Cl)cc(Cl)cc1Cl)C(=O)n1ccnc1", "AC50": "53.9 nM (active)"},
      {"compound": "Oc1cc(Cl)ccc1Oc1ccc(Cl)cc1Cl", "AC50": "5.64 µM (active) and 25.5 µM (active) and 9.13 µM (active)", "outcome": "inactive"},
      {"compound": "COP(=S)(OC)Oc1ccc([N+](=O)[O-])cc1", "AC50": "15700 nM (active)"},
      {"compound": "O=[N+]([O-])/N=C1\\NCCN1Cc1ccc(Cl)nc1", "outcome": "inactive"},
      {"compound": "Oc1ccc(Cl)cc1Cc1ccccc1", "AC50": "11 µM (active) and 9.89 µM (active) and 8.7 µM (active)", "outcome": "inactive"},
      {"compound": "O=S(=O)(O)C(F)(F)C(F)(F)C(F)(F)C(F)(F)C(F)(F)C(F)(F)C(F)(F)C(F)(F)F", "outcome": "inactive"},
      {"compound": "COP(=S)(OC)Oc1ccc(SC)c(C)c1", "AC50": "4640 nM (active)"},
      {"compound": "CC(C)(C)C(O)C(Oc1ccc(Cl)cc1)n1cncn1", "note": "(stereo not drawn)", "outcome": "inactive"}
    ]}
  ]
}
